These results are taken from PubChem BioAssay (EPA / NIEHS).

Experiment [1] is described as follows: CCTE_Harrill_HTTr_Apoptosis_MCF7: CCTE's 6-hour Apoptosis Assessment for the High-Throughput Transcriptomics (HTTr) Platform, in MCF-7 cells cultured in DMEM + 10% fetal bovine serum, Harrill Lab (AID 2284011). The essentials:
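MCF-7 cells in DMEM + 10% fetal bovine serum were exposed to chemicals for 6 hours over an eight-point dilution series. Caspase-3/7 activation was imaged by high content imaging with CellEvent Caspase 3/7 Green; bidirectional fitting used DMSO as baseline.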

The nature of experiment [2]: CCTE_Harrill_HTTr_CellCount_MCF7: CCTE's Cell Proliferation Assessment for the High-Throughput Transcriptomics (HTTr) Platform, Harrill Lab (AID 2284012; active = hit-call score of the fitted dose curve at least 0.9, where 1 is the maximum;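 note: intended direction is loss of nuclei count meaning fewer cells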). A digest of the protocol: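 For this full-screen endpoint, MCF-7 cultures received eight compound dilutions for six hours. Well nuclei counts from Hoechst imaging were analyzed relative to DMSO.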
Experiment [3] can be described thus: CCTE_Deisenroth_AIME_384WELL_CTox_Active: Cytotoxicity Assessment (CTOX) in CCTE's 384-well Estrogen Receptor Transactivation Assay with AIME metabolic competence (metabolism positive), Deisenroth Lab (AID 2284037; active = hit-call score of the fitted dose curve at least 0.9, where 1 is the maximum;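 note: chemicals first conditioned 2 h by alginate-bound induced rat liver S9 before cells; activity means signal loss indicating cell death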). The essentials:
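VM7Luc4E2 breast cells received medium pre-incubated 2 h with chemical over alginate microspheres holding induced male Sprague Dawley rat liver S9; viability read 24 h later by protease-substrate fluorescence. Loss of signal, bidirectional fit, 0.002–200 uM.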

In experiment [4] the target is Estrogen receptor (Homo sapiens) (UniProt P03372). Put plainly: CCTE_Deisenroth_AIME_384WELL_LUC_Inactive: CCTE's 384-well Estrogen Receptor Transactivation Assay without AIME metabolic competence (ERTA luciferase; metabolism negative), Deisenroth Lab (AID 2284038; active = hit-call score of the fitted dose curve at least 0.9, where 1 is the maximum;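 note: hits raise estrogen receptor luciferase signal so potencies reflect agonists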). The essentials:
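Metabolism-negative mode: AIME lids stamped in alginate-water, no hepatic S9. 2 h chemical incubation → medium onto VM7Luc4E2 ERTA, 24 h. Readout luciferase luminescence; gain-of-signal fit vs 17beta-estradiol. Conc. 0.002 - 200 uM.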

The nature of experiment [5]: CCTE_Deisenroth_AIME_384WELL_CTox_Inactive: Cytotoxicity Assessment (CTOX) in CCTE's 384-well Estrogen Receptor Transactivation Assay without AIME metabolic competence (metabolism negative), Deisenroth Lab (AID 2284039; active = hit-call score of the fitted dose curve at least 0.9, where 1 is the maximum;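 note: cell viability via live-cell protease substrate cleaved to fluorescent probe; cells exposed 24 h to medium preincubated 2 h with alginate-water beads without S9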). A digest of the protocol:
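VM7Luc4E2 human breast cells received conditioned medium from a 2 h incubation of chemical with alginate-water microspheres (no S9), then were exposed 24 h. Viability was read as protease-substrate cleavage to a fluorescent probe; loss of signal was fitted bidirectionally over 0.002–200 uM.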

A short description of experiment [6]: CCTE_Shafer_MEA_dev_firing_rate_mean: CCTE's Neural Network Formation Assay for Mean Firing Rate, Shafer Lab (AID 2284031).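 For AC50: curve fitted for loss of firing so AC50 reflects decreased mean firing rate.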 The essentials: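 Extracellular spike frequency, AUC over DIV 5–12 recordings, in rat cortical neuron MEA cultures dosed from plating; loss direction vs DMSO.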
Experiment [7] is described as follows: CCTE_Shafer_MEA_dev_per_burst_spike_percent: CCTE's Neural Network Formation Assay for Percent of Spikes in a Burst, Shafer Lab (AID 2284032).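 For AC50: fitted as a decrease in burst spike percentage below DMSO baseline.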 The essentials:
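Value is trapezoidal AUC over recordings on days 5, 7, 9 and 12 of the well-mean fraction of spikes falling in single-electrode bursts; rat cortical cultures exposed continuously from plating, treatment renewed DIV 5 and 9, fitted downward against DMSO.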

The target in experiment [8] is Estrogen receptor (Homo sapiens) (UniProt P03372). Kind of experiment: CCTE_Deisenroth_AIME_384WELL_LUC_Active: CCTE's 384-well Estrogen Receptor Transactivation Assay with AIME metabolic competence (ERTA luciferase; metabolism positive), Deisenroth Lab (AID 2284030; active = hit-call score of the fitted dose curve at least 0.9, where 1 is the maximum). A digest of the protocol: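 Test chemicals (10-point series, 0.002 - 200 uM) were preincubated 2 hours with alginate-immobilized phenobarbital/beta-naphthoflavone-induced male Sprague Dawley rat liver S9; conditioned medium then went onto VM7Luc4E2 breast cells for 24 hour. Luciferase gain-of-signal fitted relative to 17beta-estradiol.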

Experiment [9] in a line: CCTE_Shafer_MEA_acute_burst_number: CCTE's Neural Acute Assay for Single-Electrode Bursts, Shafer Lab (AID 2284013). The essentials:
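Burst totals were derived with adaptive spike detection (8x rms threshold) on filtered signals from rat cortical cultures; change relative to pre-treatment baseline after 40-min compound exposure (0.03-40 uM) was fitted in the negative direction against DMSO.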

Experiment [10] is described as follows: CCTE_Shafer_MEA_acute_per_burst_spike_number_mean: CCTE's Neural Acute Assay for Average Number of Spikes Per Burst, Shafer Lab (AID 2284015).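 Note: hits are decreases in mean spikes per burst versus baseline.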 A digest of the protocol:
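Primary rat cortical neurons on 48-well MEA plates, treated on DIV 13 or 15 at 0.03-40 uM. Spontaneous activity recorded 40 min before and 40 min after compound at 37 C; percent change in mean spikes per single-electrode burst per well, fitted in the loss direction versus DMSO.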

Experiment [11] can be described thus: CCTE_Shafer_MEA_acute_interburst_interval_mean: CCTE's Neural Acute Assay for Mean Interburst Interval, Shafer Lab (AID 2284016).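 Note: percent change of mean interburst interval versus each well's own pre-dose baseline; curves fitted for decrease in interburst interval relative to DMSO.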 The essentials: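 Primary rat cortical neurons on 16-electrode MEA wells were recorded 40 min at baseline on DIV 13 or 15, then 40 min after compound (0.03-40 uM), at 37 C. Value is percent change in mean interburst interval per well, DMSO as negative control.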

Experiment [12] is described as follows: CCTE_Shafer_MEA_acute_burst_percentage_mean: CCTE's Neural Acute Assay for Percentage of Spikes in a Burst, Shafer Lab (AID 2284017).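 For AC50: curve fitted for loss of signal so potency reflects decreased burst percentage.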 The essentials: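 Primary rat cortical neurons on 16-electrode MEA wells; 40 min baseline recorded at DIV 13 or 15, then 40 min after compound (0.03-40 uM) at 37 C. Well-mean fraction of spikes in single-electrode bursts; percent change from baseline, DMSO as negative control.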

Experiment [13] in a line: CCTE_Shafer_MEA_acute_burst_percentage_std: CCTE's Neural Acute Assay for Standard Deviation of Burst Percentage, Shafer Lab (AID 2284018).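 Note: fitted in the negative direction so actives lower burst percentage SD.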 A digest of the protocol:
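Primary rat cortical neurons on 16-electrode MEA wells were recorded 40 min at baseline (DIV 13 or 15), then 40 min after compound (0.03-40 uM), at 37 C. Well value is SD across electrodes of spikes-in-bursts/total spikes; endpoint is percent change, DMSO-referenced.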

Experiment [14] in a line: CCTE_Shafer_MEA_acute_per_network_burst_spike_number_mean: CCTE's Neural Acute Assay for Average Number of Spikes in a Network Burst, Shafer Lab (AID 2284019). The essentials:
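Acute exposure of rat primary cortical networks (DIV 13/15) on MEAs; adaptive spike detection at 8x rms noise, 37 C. Percent change in spikes per network burst after 40 min with compound (0.03-40 uM), negative direction vs DMSO.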

Experiment [15] is described as follows: CCTE_Shafer_MEA_acute_per_network_burst_spike_number_std: CCTE's Neural Acute Assay for Standard Deviation of Number of Spikes in a Network Burst, Shafer Lab (AID 2284020).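 Note: fitted for decrease in spike-number SD versus DMSO so actives lower it.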 A digest of the protocol:
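Acute MEA exposure, rat cortical neurons, 0.03-40 uM. Per-well % change versus own baseline; DMSO as negative control.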

Experiment [16] is described as follows: CCTE_Shafer_MEA_acute_per_network_burst_electrodes_number_mean: CCTE's Neural Acute Assay for Mean Number of Electrodes in a Network Burst, Shafer Lab (AID 2284021).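 Note: curves fitted for decreases only so hits reduce electrodes per burst.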 The essentials:
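Rat primary cortical neurons on 16-electrode MEA wells were recorded 40 min at baseline on DIV 13 or 15, then 40 min after compound (0.03-40 uM), at 37 C. Value is percent change per well, fitted in loss direction versus DMSO.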

The nature of experiment [17]: CCTE_Shafer_MEA_acute_network_burst_percentage: CCTE's Neural Acute Assay for Percentage of Network Bursts, Shafer Lab (AID 2284022).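 Note: curves fitted for loss so actives lower network burst percentage.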 The essentials:
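Primary rat cortical neurons on 16-electrode MEA wells, treated on DIV 13 or 15 with compound (0.03-40 uM); 40-min baseline and 40-min post-exposure recordings at 37 C. Value is percent change in spikes within network bursts versus baseline, DMSO negative control.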

A short description of experiment [18]: CCTE_Shafer_MEA_acute_cross_correlation_area: CCTE's Neural Acute Assay for Area of Cross Correlation, Shafer Lab (AID 2284024).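 Note: area under pooled inter-electrode spike cross-correlation near zero lag as percent change from own baseline; curves fitted for loss of cross-correlation area so actives lower synchrony.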 The essentials: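 Primary rat cortical neurons on 48-well MEA plates (16 electrodes/well) were recorded 40 min at baseline on DIV 13 or 15, then 40 min with compound (0.03-40 uM) at 37 C; cross-correlation area expressed as percent change from baseline.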

Experiment [19] in a line: CCTE_Shafer_MEA_acute_synchrony_index: CCTE's Neural Acute Assay for Synchrony, Shafer Lab (AID 2284027).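 Note: network synchrony index of spontaneous spiking in primary rat cortical neurons on MEAs; fitted for loss of signal so actives lower synchrony relative to DMSO.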 The essentials: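 Acute exposure of rat primary cortical neurons (DIV 13 or 15) at 0.03-40 uM. Synchrony index, 40 min before vs after, as % change relative to DMSO control.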
Experiment [20] is described as follows: CCTE_Shafer_MEA_acute_cross_correlation_HWHM: CCTE's Neural Acute Assay for Cross Correlation at Half Width at Half Maximum, Shafer Lab (AID 2284026).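 Note: spontaneous network firing of rat primary cortical neurons on multiwell microelectrode arrays; percent change per well from pre-dose baseline in spike cross-correlogram half width; hits are a decrease in cross-correlogram half width relative to DMSO.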 The essentials:
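Primary rat cortical neurons on 16-electrode MEA wells; 40-min baseline on DIV 13 or 15, then 40-min recording with compound (0.03-40 uM) at 37 C. HWHM of spike cross-correlogram expressed as percent change from baseline per well, DMSO reference.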

Molecules are shown by their SMILES. Records with an inconclusive call do not appear. The source made the active and inactive calls. Rule for the calls, unless noted: active = hit-call score of the fitted dose curve at least 0.9, where 1 is the maximum; inactive = score below 0.9.

Sequence of Estrogen receptor (Homo sapiens) (P03372 whole entry, looked up): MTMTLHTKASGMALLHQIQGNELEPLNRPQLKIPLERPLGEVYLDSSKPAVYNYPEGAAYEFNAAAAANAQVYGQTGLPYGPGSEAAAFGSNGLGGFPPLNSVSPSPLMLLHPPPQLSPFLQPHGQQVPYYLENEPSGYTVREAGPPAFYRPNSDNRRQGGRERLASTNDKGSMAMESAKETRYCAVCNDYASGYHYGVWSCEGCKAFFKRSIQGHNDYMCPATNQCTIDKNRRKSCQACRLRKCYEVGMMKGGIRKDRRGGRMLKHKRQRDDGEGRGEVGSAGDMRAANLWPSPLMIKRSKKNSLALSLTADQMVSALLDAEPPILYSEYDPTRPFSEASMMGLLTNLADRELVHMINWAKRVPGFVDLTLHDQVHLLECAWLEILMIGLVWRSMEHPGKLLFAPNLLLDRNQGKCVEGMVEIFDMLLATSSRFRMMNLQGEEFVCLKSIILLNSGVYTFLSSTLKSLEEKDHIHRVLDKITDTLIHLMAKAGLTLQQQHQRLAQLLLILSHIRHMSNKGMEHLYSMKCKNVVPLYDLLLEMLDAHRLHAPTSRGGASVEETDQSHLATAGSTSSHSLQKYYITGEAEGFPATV

`CCCCCCCCCCCCOC(=O)c1cc(O)c(O)c(O)c1`: the outcome in experiment [1], in [2], in [3] and in [4] was inactive. In experiment [5], the AC50 (commonly the concentration giving half of the maximal activity seen) is 128 µM (active).

Consider `O=CC(F)(F)C(F)(F)C(F)(F)C(F)F`, for which the outcome in [6] and in experiment [7] was inactive.

As to `CCCCc1ccc2ccccc2c1S(=O)(=O)O`, the result in experiment [8], in experiment [4] and in experiment [5] was inactive.

Take `O=S(=O)(O)c1ccccc1`: the outcome in experiment [1] and in [3] was inactive.

As for `CC(C)[C@@H]1CC[C@@H](C)C[C@H]1O`, the result in [1] and in experiment [5] was inactive.

In the case of `O=C(F)C(F)(F)C(F)(F)C(F)(F)C(F)F`, the compound was classed as inactive in [6] and in experiment [7].

On to `O=P(O)(O)CCC(F)(F)C(F)(F)C(F)(F)C(F)(F)C(F)(F)C(F)(F)F`, for which the call in experiment [6] and in experiment [7] was inactive.

As for `O=C(F)C(F)(F)C(F)(F)C(F)(F)C(=O)F`, the compound was classed as inactive in experiment [6] and in experiment [7].

As for `COC(=O)C(F)(F)C(F)(F)C(F)(F)C(F)(F)C(F)(F)F`, the call in [6] and in experiment [7] was inactive.

As to `O=C(OC(=O)C(F)(F)C(F)(F)F)C(F)(F)C(F)(F)F`, the compound was called inactive in experiment [6] and in [7].

For `O=C(C=C(O)C(F)(F)F)C(F)(F)F`, the compound was called inactive in experiment [6] and in [7].

As for `CN(Cc1cnc2nc(N)nc(N)c2n1)c1ccc(C(=O)N[C@@H](CCC(=O)O)C(=O)O)cc1`, the outcome in experiment [1] was inactive. Also, the AC50 in [6] is 0.123 µM (active); in experiment [7] it was 0.0318 µM (active).

As for `NC(=NCCCCCCN=C(N)/N=C(\N)Nc1ccc(Cl)cc1)/N=C(\N)Nc1ccc(Cl)cc1`, the result in experiment [1] was inactive. The figures for the AC50 in [3] and in experiment [5] were 59.5 µM (active) and 46.8 µM (active), respectively.

In the case of `O=C(O)CCC(F)(F)C(F)(F)C(F)(F)C(F)(F)C(F)(F)F`, the compound was classed as inactive in experiment [6] and in [7].

As to `CN(CCO)S(=O)(=O)C(F)(F)C(F)(F)C(F)(F)C(F)(F)C(F)(F)C(F)(F)C(F)(F)C(F)(F)F`, the result in [6] and in [7] was inactive.

With `O=P(O)(O)CCC(F)(F)C(F)(F)C(F)(F)C(F)(F)C(F)(F)C(F)(F)C(F)(F)C(F)(F)F`, in [6], the call was inactive. Further, the AC50 in [7] is 4.78 µM (active).

With `COC(=O)C(F)(F)C(F)(F)C(F)(F)F`, the outcome in experiment [6] and in [7] was inactive.

For `CCCCCCCCCC=CCC1CC(=O)OC1=O` (configuration not stated), the result in [1], in experiment [8], in experiment [4] and in experiment [5] was inactive.

Regarding `NC(C(F)(F)F)C(F)(F)F`, the compound was called inactive in [6] and in [7].

For `C=CC(F)(F)C(F)(F)C(F)(F)C(F)(F)F`, the call in experiment [6] and in experiment [7] was inactive.

For the compound `CN(C)CCOC(c1ccccc1)c1ccccc1`, the result in [1], in [10], in [13], in experiment [14], in experiment [15] and in experiment [18] was inactive. Moreover, the call in experiment [19] and in experiment [6] was inactive. Besides, the AC50 in [9] was 3.11 µM (active); in experiment [11] it was 7.21 µM (active); in [12], 5 µM (active); in [16], 1.25 µM (active); in [17], 7.74 µM (active); in [7], 10 µM (active).

As for `COc1cc([N+](=O)[O-])ccc1N`, the compound was called inactive in [8] and in experiment [4]. The AC50 in experiment [3] was 118 µM (active); in experiment [5] it was 100 µM (active).

As for `CCCCC(CC)C(=O)O` (configuration not stated), the outcome in experiment [1], in [2], in experiment [3] and in experiment [5] was inactive.

Turning to `Oc1ccc(Cc2ccccc2O)cc1`, the AC50 in experiment [9] was 0.0236 µM (active); in [18] it was 0.00812 µM (active). Besides, the compound was classed as inactive in experiment [10], in experiment [11], in [12], in experiment [13], in experiment [14] and in experiment [15]. The outcome in experiment [16], in experiment [17], in experiment [20] and in experiment [19] was inactive.
